The entries come from a sample that favours hits as a whole.
HttQ103 aggreg: inhibitors of mutant huntingtin aggregate formation in PC12 cells; PC12 HttQ103-GFP aggregates, Acumen cytometry, 40 h; Potency, µM (highest dose often 46.1 µM), actives largely listed as inhibitors; actives 1.1% (n = 220,000); AID 1688; note: nearly all actives have a fitted effect of over 60% in size
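Compounds (qHTS titration) were added to PC12 cells expressing an ecdysone-driven HTT exon 1 Q103–GFP fusion after induction with 100 nM tebufenozide. Aggregate formation was measured as GFP objects in cell lysates.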
HTT ATP protect: cytoprotection in Huntington HTT-Q103 PC12 cell model; PC12 HTT-Q103 induced, cytoprotection, ATP luminescence, 40 h; Potency, µM (doses to about 56.4 µM), most hits filed as activators; actives 0.14% (n = 230,000); AID 1471; note: nearly all actives have a fitted effect of over 45% in size
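Compounds were screened for protection of PC12 cells against cell death after tebufenozide induction (100 nM final) of mutant Huntingtin exon 1 (Q103) fused to GFP.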
PI4K2A inh: PI4K2A (human) kinase inhibition; AID 1346378; purified PI4K2A, ADP-Glo luminescence, 1 h; active compounds read low; activity change, negative = inhibition, % at 76.9 µM; Q9BTU6; actives 0.13% (n = 420,000); in the data active = activity change below about -50%; inconclusive = mostly about -30% to -49%
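PI4K2A activity was measured by ADP-Glo luminescence: enzyme (4 ug/mL stock) and phosphatidylinositol (1.2 mM stock) in Tris pH 7.5/MgCl2/EGTA/Triton X-100 buffer were reacted with ATP (300 microM stock) for one hour at ambient temperature.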
GALK inh: inhibitors of human galactokinase; P51570; Purified GALK, Kinase-Glo residual ATP luminescence; Potency, µM (doses to about 57.5 µM), usual class: inhibitors; actives 0.007% (n = 270,000)
Target sequence (P51570 whole entry, looked up): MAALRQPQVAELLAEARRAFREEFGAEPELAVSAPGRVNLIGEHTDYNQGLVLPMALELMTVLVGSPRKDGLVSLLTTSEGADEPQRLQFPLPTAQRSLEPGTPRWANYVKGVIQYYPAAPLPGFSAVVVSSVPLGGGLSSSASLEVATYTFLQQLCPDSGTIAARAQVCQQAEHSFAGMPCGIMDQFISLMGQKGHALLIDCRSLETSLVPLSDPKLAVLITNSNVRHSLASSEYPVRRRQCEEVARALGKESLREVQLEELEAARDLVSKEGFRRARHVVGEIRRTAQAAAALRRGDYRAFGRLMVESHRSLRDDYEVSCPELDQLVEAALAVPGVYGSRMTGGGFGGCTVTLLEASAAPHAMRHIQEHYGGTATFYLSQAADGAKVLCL
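Galactose (100 uM) and ATP (35 uM) were turned over by 5 nM GALK for 1 h at RT. Kinase-Glo Plus then converted the remaining ATP into a luminescent signal.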
Numbers stand for hits; – = inactive; ? = inconclusive; · = no result shown; ! = not active in a repeat; [ ] = dose if it differs, or a comment. Unless noted, calls come from the whole dose curve; as a rule, active = well fitted curve in the direction sought with a large enough effect; inconclusive = small, poorly fitted or top-dose-only effect, or another doubt; inactive = no such curve, though single readings can be large; an effect the other way counts as inactive or inconclusive.

SMILES	HttQ103 aggreg	HTT ATP protect	PI4K2A inh	GALK inh
CCc1ccccc1NC(=O)c1noc(C(C)C)c1[N+](=O)[O-]	7.1µM	–	–	–
C/C(=C1/C(=O)N(c2ccc([N+](=O)[O-])cc2)N=C1c1ccccc1)N(C)C	12.6µM	–	·	–
COc1ccc(-c2cc(=O)oc3cc(O)ccc23)cc1	·	·	–	·
C=CCn1c(-c2ccc(OC)cc2)csc1=Nc1c(C)n(C)n(-c2ccccc2)c1=O	0.79µM	?	–	–
CN(C)S(=O)(=O)Nc1ccccc1C(N)=O	3.55µM	–	–	–
CN(C)CCCNS(=O)(=O)c1ccc(Oc2ncc(C(F)(F)F)cc2Cl)cc1	22.4µM	–[10 µM]	–	–
CCc1cc(C(=O)c2ccc(OC)cc2)c(N)s1	0.112µM	·	–	–
CN(C)CCCN(Cc1ccccc1)C(=S)Nc1cccc(C(F)(F)F)c1	0.0006µM	·	–	–
CC1=C/C(=C(/c2ccc(O)c(C)c2)c2ccccc2C(=O)O)C=CC1=O	·	–[10 µM]	·	·
CCOC(=O)c1nc2ccccc2c(=O)[nH]1	–[9.22 µM]	–[10 µM]	–	–
COc1ccc(-c2cc(=O)oc3cc(OC(=O)C4CCCCC4)c(Cl)cc23)cc1	0.28µM	–[10 µM]	–	–
C[C@@H]1CN([C@@H](C)COC(=O)C(C)(C)C)C(=O)c2cc(NC(=O)Nc3ccccc3)ccc2O[C@@H](C)CCCCO[C@H]1CN(C)S(=O)(=O)c1ccc(F)cc1	·	·	–	·
CCCCOc1ccc(C(=O)Nc2ccc(OCC(=O)N3CCOCC3)cc2)cc1	·	·	–	–
Cc1cc(C(=O)CSc2nnc(-c3ccco3)o2)c(C)n1Cc1ccco1	–	–[10 µM]	–	–
O=C(c1ccccc1)c1cc(-c2ccccc2)on1	–	–	-51	–
Cc1c(NC(=O)c2ccco2)cccc1-c1nc2cccnc2s1	10µM	–[10 µM]	–	–
CN(C)S(=O)(=O)c1cccc(C(=O)N/N=C\c2ccccc2)c1	·	·	–	·
C=CC[n+]1c(/C=C2\C=Cc3cc(C)ccc3N2CC)ccc2ccccc21	3.16µM	–	–	–
CN(C)CCCN(CCCNC(=O)/C=N/O)Cc1ccccc1	35µM	–[10 µM]	–	–
Nc1ccc(N(CCO)CCO)cc1	–[9.22 µM]	–[10 µM]	-52	–
N#CC1=C(N)NC(SCc2ccc(F)cc2)=C(C#N)C12CCCCC2	13µM	–	–	–
COc1cc(NCCCC(C)N)c2ncccc2c1 (stereo unspecified)	18µM!	–[10 µM]	-51	–
Cc1nonc1C(=O)N/N=C/c1ccc(O)cc1O	–[9.22 µM]	–[10 µM]	-79	–
COc1cccc(CNC2CCC23CCC(C)CC3)c1 (stereo unspecified)	·	·	–	·
O=C(Nc1ccc(-c2nc3cccnc3s2)cc1)c1ccco1	?	–[10 µM]	–	–
SMILES	HttQ103 aggreg	HTT ATP protect	PI4K2A inh	GALK inh
COc1cccc2c1C(=O)C=C(C)C2=O	14µM	–[0.074 µM]	–	–
O=c1[nH]nnc2sc3c(c12)CCCC3	11.2µM	–[10 µM]	–	–
CC(C)(C)CC(=O)OCC(=O)[C@@]1(O)CC[C@H]2[C@@H]3CCC4=CC(=O)C=C[C@]4(C)[C@H]3[C@@H](O)C[C@@]21C	·	·	–	·
CC(C)CCSc1nc(N)c(C#N)cc1C#N	22µM	–[10 µM]	–	–
CCOc1cc(/C=C2/C(=O)N(c3ccccc3)N=C2C)ccc1OC(=O)c1cccs1	–	–	-52	–
C=C[C@]1(C)CC(=O)[C@@]2(O)[C@@]3(C)C(O)CCC(C)(C)C3C(O)C(OC(C)=O)[C@@]2(C)O1 (stereo partly specified)	·	–	·	·
CCc1nc(N)c(C#N)c(-c2cccnc2)c1C	–	–	–	–
O=c1c2ccc(Cl)cc2nc(-c2ccc([N+](=O)[O-])cc2)n1O	6.3µM	–	–	–
Cc1cc(C(=O)CSc2nnc(-c3ccco3)o2)c(C)n1-c1ccc2c(c1)OCCO2	8.9µM	–[10 µM]	–	–
Cc1ccc(-n2c(SCC(=O)Nc3ccc(S(=O)(=O)Nc4cc(C)nc(C)n4)cc3)nnc2-c2ccc(C(C)(C)C)cc2)cc1	·	·	–	·
O=C1c2ccccc2C(=O)c2c1cccc2N(CCO)CCO	·	·	–	·
COc1ccc(CCNc2ncnc3c2oc2ccccc23)cc1OC	2µM	–	–	–
N=c1ccn(Cc2ccccc2Cl)cc1	?	–	–	–
N[C@@H](Cc1c[nH]c2ccccc12)C(=O)NCC(=O)O	·	–	·	·
COC(=O)Cc1c(C)c2ccc(OCC(C)=O)c(C)c2oc1=O	–	–	–	–
CCOC(=O)[C@@]12CN(C(=O)OC(C)(C)C)CC=C1N(Cc1ccc(OC)cc1)C(=O)[C@H]2CC(=O)N1CCCCC1	·	·	–	·
O=C(O)CNS(=O)(=O)c1ccc(Br)s1	–	–	–	–
NCC[C@H]1CCC[C@H](CCN)N1	·	–[1.9 µM]	·	·
O=C(CSc1c2c(nc3ccc(Cl)cc13)CCCC2)N1CCN(C(=O)c2ccco2)CC1	·	20µM	–	·
C[n+]1cc2c3c(ccc2c2ccc4cc5c(cc4c21)OCO5)OCO3	6.3µM	–	–	·
O=C(CSc1c2c(nc3ccc(Cl)cc13)CCCC2)N1CCCCC1	·	·	–	·
CN(Cc1ccccc1)C(=C(Cl)Cl)/C(=C1/NCCN1C)[N+](=O)[O-]	–	–	–	–
Cc1nn(-c2nc3ccccc3[nH]2)c(=O)c2ccccc12	–	–[10 µM]	-81	?
CNS(=O)(=O)c1ccc2nc(NC(=O)/C=C/c3ccco3)sc2c1	–	–	-62	–
CC(=O)OCC(=O)Nc1cc(C#N)cc(NC(=O)COC(C)=O)c1Cl	·	·	–	·
SMILES	HttQ103 aggreg	HTT ATP protect	PI4K2A inh	GALK inh
Cc1c(C(=O)N2CCCC2)sc(NC(=O)c2cccc(Cl)c2)c1C#N	?	–	–	–
CCCNC(=O)c1cc(-c2ccc(O)cc2)on1	·	–	·	·
CCCCCCCCCCCCCCCC[N+](C)(C)CC	14µM	–	–	·
O=C(Nc1ccc(F)cc1F)C1CCCN1S(=O)(=O)c1cccnc1 (stereo unspecified)	·	·	–	·
C=CCn1c(=S)[nH]c2scc(-c3ccc(C)o3)c2c1=O	22µM	–[10 µM]	–	–
O=C(Cc1cccs1)Nc1cccc(-c2nc3cc4ccccc4cc3[nH]2)c1	25.1µM	·	–	–
O=C(Nc1nnc(-c2ccc(F)cc2)o1)c1cc(Cl)sc1Cl	11µM	–[10 µM]	–	–
CC1(C)Cc2c(c(N3CCOCC3)nc3snc(N)c23)CO1	25.1µM	–	–	–
CCc1ccc(CN2CCN(C(=O)c3ccco3)CC2)cc1	·	·	–	·
CNC(=O)c1ccccc1Sc1ccc2c(/C=C/c3ccccn3)n[nH]c2c1	·	·	–	·
CC(=O)Nc1nc(COc2ccccc2)cs1	–	–	–	–
COC(=O)[C@]12C[C@H](CC(=O)NCc3ccccc3)C(=O)N(Cc3cccc4ccccc34)C1=C[C@H](C1CCCC1)O[C@@H]2C	·	·	–	·

Source: PubChem (National Center for Advancing Translational Sciences (NCATS))
